In the supplement of paper PMC12350171:
Counter-ions that a name gives are not always drawn. A number with no mark means an inactive call.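 How the source made its calls: active = AUC significantly below DMSO controls by Student t-fit with adjusted P under 0.01; inactive = not significantly reduced.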

System: Vibrio cholerae
Assay: growth AUC normalised to DMSO control (fraction of control); higher = less growth inhibition, active = hit call of the paper
Details: 20 µM
Summary of the method: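 After two anaerobic passages, pathogens were added at a starting OD578 of 0.01 to pre-reduced mGAM plates holding compound at 20 μM with 1% DMSO; hemin and NAD were supplemented for Haemophilus parainfluenzae. Sealed with breathable membranes, plates were read at OD578 hourly for 24 h, in three biological replicates. The trapezoidal rule, applied up to the exponential-to-stationary transition, gave the growth-curve AUC, which was normalised to DMSO controls on the same plate.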

Row | SMILES | growth AUC normalised to DMSO control
1 | Cc1cc(/C=C/c2ccc3cc(N(C)C)ccc3[n+]2C)c(C)n1-c1ccccc1 [Pyrvinium pamoate] | 0.865
2 | CC(C)OC(=O)C(C)(C)Oc1ccc(C(=O)c2ccc(Cl)cc2)cc1 [Fenofibrate] | 1
3 | NNc1nncc2ccccc12 [Hydralazine hydrochloride] | 1.06
4 | O=C(O)c1cc(/N=N/c2ccc(S(=O)(=O)Nc3ccccn3)cc2)ccc1O [Sulfasalazine] | 1.01
5 | COC1=CC(=O)C[C@@H](C)[C@]12Oc1c(Cl)c(OC)cc(OC)c1C2=O [Griseofulvin] | 0.99
6 | Cn1c(=O)c2nc[nH]c2n(C)c1=O [Theophylline monohydrate] | 1.07
7 | N=C(N)c1ccc(OCCCCCOc2ccc(C(=N)N)cc2)cc1 [Pentamidine isethionate] | 1.02
8 | Cc1cn([C@H]2C[C@H](N=[N+]=[N-])[C@@H](CO)O2)c(=O)[nH]c1=O [Zidovudine] | 0.956
9 | COc1ccc2c(c1)c(CC(=O)O)c(C)n2C(=O)c1ccc(Cl)cc1 [Indomethacin] | 0.448 (active)
10 | O=c1[nH]cnc2c1ncn2[C@H]1CC[C@@H](CO)O1 [Didanosine] | 1.04
11 | C[C@]12CC[C@@H]3c4ccc(O)cc4CC[C@H]3[C@@H]1C[C@@H](O)[C@@H]2O [Estriol] | 1.02
12 | COc1cc([C@@H]2c3cc4c(cc3[C@@H](O[C@@H]3O[C@@H]5CO[C@@H](C)O[C@H]5[C@H](O)[C@H]3O)[C@H]3COC(=O)[C@H]23)OCO4)cc(OC)c1O [Etoposide] | 1.02
13 | CCN1CCN(C(=O)N[C@@H](C(=O)N[C@@H]2C(=O)N3[C@@H]2SC(C)(C)[C@@H]3C(=O)O)c2ccccc2)C(=O)C1=O [Piperacillin sodium salt] | 0.63 (active)
14 | CC(=O)[C@H]1CC[C@H]2[C@@H]3CCC4=CC(=O)CC[C@]4(C)[C@H]3CC[C@]12C [Progesterone] | 1
15 | O=c1[nH]c(=O)n([C@H]2C[C@H](O)[C@@H](CO)O2)cc1C(F)(F)F [Trifluridine] | 1.05
16 | C[C@H]1[C@H](NC(=O)/C(=N\OC(C)(C)C(=O)O)c2csc(N)n2)C(=O)N1S(=O)(=O)O [Aztreonam] | 0.773 (active)
17 | C=C(CC)C(=O)c1ccc(OCC(=O)O)c(Cl)c1Cl [Ethacrynic acid] | 1.02
18 | CCCC(=O)Nc1ncnc2c1ncn2[C@@H]1O[C@@H]2COP(=O)(O)O[C@H]2[C@H]1OC(=O)CCC [Bucladesine sodium salt] | 1.01
19 | Cc1ncc(C[n+]2csc(CCO)c2C)c(N)n1 [Thiamine hydrochloride] | 0.967
